From ChEMBL document CHEMBL3433997, “St. Jude Leishmania screening dataset” (2016)

Legend:
Type in all cases: functional
[1] = molecular target: Solute carrier family 2, facilitated glucose transporter member 1 (Homo sapiens) (UniProt P11166); assay: ST_JUDE_LEISH: Cytotoxicity at 2uM final concentration against transgenic Leishmania Mexicana promastigotes LmGLUT1 that are glucose transport deficient and complemented with the human glucose transporter GLUT1. Activity is measured by DNA content using SYBR green in vitro
[2] = molecular target: Hexose transporter 1 (Plasmodium falciparum) (UniProt O97467); assay: ST_JUDE_LEISH: Cytotoxicity at 2uM final concentration against transgenic Leishmania Mexicana promastigotes LmPfHT that are glucose transport deficient and complemented with the Plasmodium falciparum hexose transporter. Activity is measured by DNA content using SYBR green in vitro
[3] = molecular target: Glucose transporter (Leishmania mexicana) (UniProt O61059); assay: ST_JUDE_LEISH: Cytotoxicity at 2uM final concentration against transgenic Leishmania Mexicana promastigotes LmGT2 that are glucose transport deficient and complemented with the L. Mexicana glucose transporter 2. Activity is measured by DNA content using SYBR green in vitro

Chain of Solute carrier family 2, facilitated glucose transporter member 1 (Homo sapiens) (P11166 whole entry): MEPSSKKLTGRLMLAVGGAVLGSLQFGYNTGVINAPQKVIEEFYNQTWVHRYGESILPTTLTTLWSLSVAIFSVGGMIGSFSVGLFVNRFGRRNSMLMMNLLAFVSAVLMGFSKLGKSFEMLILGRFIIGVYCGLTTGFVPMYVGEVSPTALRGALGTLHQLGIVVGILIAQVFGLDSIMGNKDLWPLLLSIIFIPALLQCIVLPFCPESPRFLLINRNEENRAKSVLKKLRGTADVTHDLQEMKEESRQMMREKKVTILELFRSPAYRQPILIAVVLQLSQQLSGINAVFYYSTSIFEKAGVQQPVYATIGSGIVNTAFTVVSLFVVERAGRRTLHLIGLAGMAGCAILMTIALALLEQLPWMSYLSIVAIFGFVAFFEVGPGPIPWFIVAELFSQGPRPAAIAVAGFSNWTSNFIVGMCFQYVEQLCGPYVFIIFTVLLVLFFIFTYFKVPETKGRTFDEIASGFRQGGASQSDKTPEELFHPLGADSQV

SMILES	inhibition [1] [%]	inhibition [2] [%]	inhibition [3] [%]
CC(NC(=O)c1ccc(O)c(-c2ccc(Cl)c(Cl)c2)c1)C(=O)NC1CCCCC1 (centres undefined)	5.53	4.55	5.71
Oc1cc(-c2nc(C3(CNCc4ccc(Cl)cc4)CCCCC3)[nH]c2-c2ccncc2)ccc1Cl	4.11	5.35	5.4
Cc1cc2c3c(N)nc(N)nc3ccc2n1C	6.53	10.4	5.15
O=C(NC1CC1c1ccccc1)N(CCCn1ccnc1)Cc1csc(-c2ccc(CNCc3ccccc3)cc2)n1 (centres undefined)	1.52	1	3.57
c1cncc(CN2CCN(Cc3ccc(-c4ccc(-c5nc6ccccc6[nH]5)s4)cc3)CC2)c1	12.2	7.69	1.44
CCC(CC)C(CC(=O)NC(C)(C)CCc1ccccc1OC)Nc1ccc(C#N)c2ccccc12 (centres undefined)	4.46	3.53	3.55
O=C(/C=C/c1ccc(C(F)(F)F)cc1)N1CCc2cc3nccc(N4CCN5CCC[C@H]5C4)c3cc21	1.68	2.34	0.92
COc1ccc2nc(-c3ccccc3)cc(NCCCNc3cc(-c4ccccc4)nc4ccc(OC)cc34)c2c1	3.06	2.6	0.67
CC1CCc2sc(-c3nnc(SC(C)C(=O)N4CCCC4)o3)cc2C1 (centres undefined)	2.14	1.29	-4.77
CCN(Cc1cccc2ccccc12)c1ccc2nc(N)nc(N)c2c1	97.2	99	84
Cc1ccc(Cn2cnc3cc(C(=O)Nc4ccc(-c5cccc(CN(C)C)c5)cc4)ccc3c2=O)o1	75.5	59	51.1
c1ccc2c3c([nH]c2c1)C(c1ccc2c(c1)CCO2)N(c1ncnc(N2CCN(CCCN4CCOCC4)CC2)n1)CC3 (centres undefined)	8.79	3.13	1.89
N=C(N)c1ccc(-c2cc(-c3cccc(C(=N)N)c3)on2)cc1	3.39	0.98	2.32
CCCC1N=C(N)N=C(N)N1c1ccc(C)c(C)c1 (centres undefined)	-0.66	-2.19	-2.79
N=C1NC(=O)C(=Cc2cn(-c3ccccc3)nc2-c2cccc(S(=O)(=O)N3CCCC3)c2)S1	8.5	6.98	7.82
CCCCCN1C(=O)N(c2ccc(Cl)c(Cl)c2)C(N(O)C(=O)Nc2ccc(Cl)c(Cl)c2)C1(C)C (centres undefined)	4.79	4.73	2.87
COc1ccc(CNCc2ccc(-c3ccc(CNCCc4ccccc4)cn3)cc2)cn1	0.68	-0.51	1.46
CCCc1ccc(NC(=O)c2ccc(CN3CCCN(Cc4ccc(OC)cc4)CC3)cc2)cc1	-1.19	-0.55	-0.74
COc1ccc(CN(C)Cc2ccc(NC(=O)c3cccc4c(=O)c5cccc(C)c5[nH]c34)cc2)cc1OC	4.59	11.6	0.44
Cc1cc(=NN=Cc2ccc(Cl)cc2)c2cc(C(F)(F)F)ccc2[nH]1	1.05	-4.87	5.23
Fc1cccc(Nc2nc(NCc3ccc(Cl)c(Cl)c3)nc(Nc3cccc(F)c3)n2)c1	11.7	13.6	7.17
Cc1sc(CNCCCNc2cc(=O)c3ccccc3[nH]2)c(C(F)(F)F)c1C	-2.84	-0.65	-0.52
Cc1cnc(CN(Cc2ccc(-c3ccc(CNCCc4ccc(S(C)(=O)=O)cc4)cn3)cc2)C(=O)c2ccc([N+](=O)[O-])c(C)c2)cn1	1.89	3.15	1.98
CC12CCC(C(=O)N(CC(O)Cn3c4ccc(Cl)cc4c4cc(Cl)ccc43)C1=O)C2(C)C (centres undefined)	2.14	0.85	0.38
O=C(Cc1ccsc1)NCC(c1ccccc1Cl)c1c[nH]c2ccccc12 (centres undefined)	6.27	5.24	4.67

SMILES	inhibition [1] [%]	inhibition [2] [%]	inhibition [3] [%]
CC(C)(C)c1nn(-c2ccccc2)c2[nH]c(=O)c(CNCc3ccccc3)cc12	2.76	2.02	3.75
CCCCN1CCCC[C@H]1[C@@H](O)c1ccnc2ccc(OCC)cc12	2.63	3.12	3.68
CCC1CCc2cc(N)cc(-c3nc4c(c(C)nn4CC)c(=O)[nH]3)c2O1 (centres undefined)	5.2	4.15	3.42
CN1CCC(NCc2cccc(-c3ccc(S(=O)(=O)NCCc4ccccn4)cc3)c2)CC1	3.76	2.04	-2.17
CN(CCc1ccccn1)c1cccc2c1nc(-c1cccnc1)n2CCNCc1ccccc1	14.8	13.4	11.3
CC(C)n1ncc2c(C(=O)N3CCCC4CCCCC43)cc(C3CC3)nc21 (centres undefined)	5.54	6.45	5.73
Cc1ccc(-c2cc(C(=O)Nc3ccc(S(=O)(=O)N4CCCCC4C)cc3)n[nH]2)c(O)c1 (centres undefined)	-0.81	-0.31	-0.79
O=C(/C=C/c1ccc(Cl)c(Cl)c1)NCCCCCN1CCC(NC(=O)Nc2ccc(F)c(F)c2)CC1	-1.34	-0.67	-2.11
COc1ccc2nccc(N3CCC(NCc4ccc5c(n4)NC(=O)CS5)CC3)c2n1	0.15	-0.14	2.01
CC(=O)N/N=C/[C@H](CCc1ccccc1)NC(=O)[C@H](CC(C)C)NC(=O)c1cccc(OCCN2CCOCC2)c1	6.39	8.07	5.79
O=C(Nc1ccc(CN2CCOCC2)cc1)c1ccc(-c2ccc(Br)cc2)o1	2.45	0.46	-2.23
Cc1cccc(Cl)c1S(=O)(=O)N1CCCCC(c2ccc(C(F)(F)F)cc2)=N1	4.54	4.52	3.77
O=C(/C=C/C=C/c1ccc(Cl)c(Cl)c1)NCCCCCN1CCCC2CCCCC21 (centres undefined)	13.3	12.3	13.2
CCCCN(CCCC)C(=N)c1cccc2c1CCCC2	2.36	3.35	2.45
CC1(C)NC(N)=NC(=N)N1OCc1nc(N)nc(Nc2ccccc2)n1	5.43	5.4	5.9
Cc1cc(N)nc2ccc(-c3ccc(CN)cc3)cc12	9.09	6.77	4.15
C#CCOc1ccccc1CN1CCC(N2CCc3cc(NC(=O)c4cc(C)on4)ccc32)C1 (centres undefined)	2.61	1.64	4.74
Nc1cc2c(C3CCN(CC4CCN(C(=O)/C=C/c5ccc(Cl)c(Cl)c5)CC4)CC3)c[nH]c2cn1	1.83	0.67	-0.09
CC(C)N1CCN(C(=O)c2ccc(CNCCCN3CCN(c4ccccc4C(F)(F)F)CC3)s2)CC1	-4.83	0.84	4.26
COc1ccc2nc(N3CCNCC3)nc(NCCCc3ccccc3)c2c1	5.1	2.65	0
N=C(N)Nc1nccc(NCc2ccccc2)n1	-2.64	-0.68	-0.48
COc1cccc2cc(C(=O)N[C@@H](CC(C)C)C(=O)NC(/C=N/NC(=O)c3ccccc3)CCc3ccccc3)oc12 (some centres undefined)	-0.59	2.83	0.75
NCC(=O)NC12CC3CC(CC(C3)C1)C2	1.01	2.25	1.66
CCCCc1ccc2[nH]c(NC(=O)OC)nc2c1	10.2	7.79	9.56
Cn1cnc(CCNC(=O)c2cccc(-c3cccc(-c4nc5cc(C(F)(F)F)ccc5[nH]4)c3)c2)c1	-1.68	1	-2.49

SMILES	inhibition [1] [%]	inhibition [2] [%]	inhibition [3] [%]
Cc1[nH]c(C)c(-c2ccc(Oc3ccc(Cl)cc3)cc2)c(=O)c1Br	-0.61	0.25	-0.13
CCCCCCCCCCS(=O)(=O)N[C@H](COCc1cccc(Oc2ccccc2)c1)COP(=O)(O)OC	0.47	0.77	-1.2
O=[N+]([O-])c1ccc(Oc2ccccc2CNCC2CCN(CC3CCCCC3)CC2)cc1	13.6	15.7	7.15
Nc1nc(N)c2c(ccc3c2ncn3Cc2ccccc2)n1	12.9	13.7	10.5
Cc1cc(N[C@@H](Cc2ccccc2)C(=O)Nc2ccccc2)nc(NCC2CCCCC2)n1	12.8	11.3	10.7
COc1ccc2nccc([C@@H](O)CN3CCC(NCc4cc5c(Cl)cccc5[nH]4)CC3)c2c1	10.6	14.7	2.34
Cc1cc(NC(=O)Nc2ccc3nc(C)oc3c2)c2cc(Cl)ccc2n1	3.48	2.12	1.38
Fc1ccc2cc(C=Cc3ccncc3)[nH]c2c1	2.24	4.09	0.56
COc1ccc(Nc2nccc(N3CCC(NC(=O)c4cccc(C#N)c4)C3)n2)cc1 (centres undefined)	2.52	4.34	3.91
COc1ccc(-c2ccc(NC(=O)c3ccc(Cl)cc3)cc2)cc1CN1CCN(C)CC1	-0.67	-2.59	-0.55
Cn1c(-c2ccccc2)cc2c3c(N)nc(N)nc3ccc21	105	104	98.2
COc1ccc(Cl)c(CC2c3cc(O)c(Cl)cc3CCN2C)c1 (centres undefined)	-0.53	-0.87	-1.58
Fc1ccc2[nH]c(-c3cccc(-c4ccc(CNCCc5ccncc5)cc4)c3)nc2c1	13.9	12.6	11.4
O=C(NCCCCN1CCC(c2c[nH]c3ccccc23)CC1)c1ccc(-c2ccc(C(F)(F)F)cc2)cc1	0.97	0.63	-0.72
Cc1ccc(NC(=O)Nc2ccc(Cl)cc2)cc1-c1ccc(C(=O)Nc2ccncc2)cc1	2.15	1.58	0.65
Cc1ccc(Nc2nc(NN=Cc3ccc(-c4ccc([N+](=O)[O-])cc4)o3)nc(N3CCOCC3)n2)cc1Cl	-1.18	-1.96	-0.54
CC(CN1CCN(C)CC1)C(=O)Nc1ccc(-c2cccc(-c3nc4ccccc4[nH]3)c2)cc1 (centres undefined)	2.41	1.7	-0.2
N#Cc1cccc(NC(=O)Nc2ccc(-c3cccc(-c4nc5cc(F)ccc5[nH]4)c3)cc2)c1	3.67	1.58	4.18
CC(C)(C)c1ccc(NC(=O)Nc2ccc(Cn3ncc(N4CCCNCC4)c(Cl)c3=O)cc2)cc1	6.36	6.82	3.41
O=C(Nc1nccs1)c1cc(-c2cccnc2)nc2ccc(Br)cc12	7.77	-0.8	-0.59
COc1ccc2nccc([C@@H](O)CN3CCC(NCc4cc5oc(=O)[nH]c5cc4F)CC3)c2c1	0.09	0.65	2.44
CCCc1cc(Cc2cnc(N)nc2N)cc2c1OC(C)C2C (centres undefined)	8.26	8.61	5.24
CCOc1ccc(-c2nonc2NC(=O)c2ccco2)cc1OCC	1.01	-0.52	0.72
